The nature of this test: cAMP Responsive Elements (CRE) small molecule agonists, cell-based qHTS assay (AID 1963590). To be noted: CRE-bla HEK293T, beta-lactamase FRET ratio, 3 h; series mostly up to 92.4 µM. The method, boiled down:
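Beta-lactamase reporter readout: LiveBLAzer B/G FRET substrate, 2 h at room temperature, added after 3 h compound treatment of CRE-bla HEK 293T cells at 37 C/5% CO2.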

Inconclusive results are not listed. Entries that show only a call come without a potency. Unmarked numbers belong to inactive results. Active and inactive are the calls of the source. Calls come from the whole dose curve.
Potency is the fitted concentration of half-maximal effect.

Take `CCCCC1CCC(O)CC1` (configuration not stated): the Potency result is “inactive”.

Turning to `C=C(C)C(=O)OCCC[Si](Cl)(Cl)Cl`, the Potency result was “inactive”.

Take `CC(C)(CO)[C@@H](O)C(=O)NCCC(=O)O`: the Potency result is “inactive”.

For `CCCCCC(=O)CC`, the Potency entry is “inactive”.

Regarding `COC(=O)c1ccccc1C`, the Potency entry is “inactive”.

Consider `CCCCC(CC)COCCC#N` (configuration not stated), for which the Potency entry is “inactive”.

For `CN(C)CCCN(C)CCCN(C)C`, the Potency result was “inactive”.

`CC(=O)N[C@@H](Cc1ccc(O)cc1)C(=O)O`: the Potency entry was “inactive”.

As for `CCOC(=S)SSC(=S)OCC`, the Potency result is “inactive”.

`CC(=O)N[C@H]1[C@H]([C@H](O)[C@H](O)CO)OC(C(=O)O)=C[C@@H]1N=C(N)N`: the Potency entry was “inactive”.

In the case of `C[C@@H]1CCC[C@H](C)N1`, the Potency entry is “inactive”.

Regarding `C=CCCC(=O)/C=C/C1C(C)=CCCC1(C)C` (configuration not stated), the Potency result was “inactive”.

On to `N#CC1(O)CCCCC1`, for which the Potency result was “inactive”.

Take `CCCCCCCC(=O)N(C)C`: the Potency entry was “inactive”.

Turning to `CCN1CCC[C@H]1CNC(=O)c1c(O)c(Cl)cc(Cl)c1OC`, the Potency result was “inactive”.

As to `CCc1cccc(CC)c1NC(=O)C(=O)O`, the Potency result is “inactive”.

Turning to `CC1=NN(c2ccc(S(=O)(=O)O)cc2)C(=O)C1`, the Potency result is “inactive”.

Regarding `CCC(N)(CO)CO`, the Potency entry is “inactive”.

In the case of `Cc1cc(C)cc(N)c1`, the Potency result was “inactive”.

In the case of `C=CC(C)(CCC=C(C)C)OC=O` (configuration not stated), the Potency result is “inactive”.

As for `O=Cc1ccc(Cl)c(Cl)c1`, the Potency entry was “inactive”.

Turning to `O=C1OC(=O)C2CC=CCC12` (configuration not stated), the Potency entry was “inactive”.

For `O=C(O)Cc1cccc(-c2cc(CCCCCCc3ccc(O[C@H]4O[C@H](CO)[C@@H](O)[C@H](O)[C@@H]4O)c(-c4cccc(CC(=O)O)c4)c3)ccc2O[C@H]2O[C@H](CO)[C@@H](O)[C@H](O)[C@@H]2O)c1`, the activation is 1% [at 0.349 µM].

Turning to `Nc1ncnc2c1ncn2[C@@H]1O[C@H](COP(=O)(O)O)[C@@H](O)[C@H]1O`, the Potency is 11.9 µM (active).

`CC(C)OC=O`: the Potency entry is “inactive”.

For the molecule `CO/N=C(/C(=O)N[C@@H]1C(=O)N2C(C(=O)O)=C(COC(N)=O)CS[C@H]12)c1ccco1`, the Potency entry is “inactive”.

Take `O=C1C=CC(=O)O1`: the Potency entry was “inactive”.

`COc1ccc2cccc(CCNC(C)=O)c2c1`: the Potency entry is “inactive”.

Consider `CCc1c(C(=O)O)c(=O)cnn1-c1ccc(Cl)cc1`, for which the Potency entry was “inactive”.

For `O=C1NC(c2ccccc2)(c2ccccc2)C(=O)N1COP(=O)(O)O`, the Potency result is “inactive”.

For `NC(=O)c1ccc([N+](=O)[O-])cc1`, the Potency result is “inactive”.

As to `CCOC(=O)c1ccc(C)cc1`, the Potency entry is “inactive”.

`CCSC(=O)N(CC(C)C)CC(C)C`: the Potency result is “inactive”.

On to `CC(C=O)c1ccccc1` (configuration not stated), for which the Potency entry is “inactive”.

In the case of `Nc1nccs1`, the Potency result was “inactive”.

As for `CCN(CC)S(=O)(=O)c1ccc(C(=O)O)cc1`, the Potency result is “inactive”.

For `CC(=O)OCCN(CCOC(C)=O)c1ccc(N=Nc2ccc([N+](=O)[O-])cc2C#N)cc1`, the Potency result was “inactive”.

Consider `Cc1sccc1Br`, for which the Potency entry was “inactive”.

Take `CC(=O)OCCc1ccccc1`: the Potency result was “inactive”.

As to `Cc1ccc(-c2ccccc2C#N)cc1`, the Potency result was “inactive”.

As to `CC1CC(O)CC(C)(C)C1` (configuration not stated), the Potency result was “inactive”.

Consider `C[N+](C)(C)CC[N+]1(C)Cc2c(Cl)c(Cl)c(Cl)c(Cl)c2C1`, for which the Potency entry is “inactive”.

As to `COc1cccc(OC)c1O`, the Potency entry is “inactive”.

Consider `COc1cc(OC)nc(O[C@H](C(=O)O)C(OC)(c2ccccc2)c2ccccc2)n1`, for which the Potency entry was “inactive”.

For the molecule `CCOC(=O)O[C@]1(C(=O)OCCl)CC[C@H]2[C@@H]3CCC4=CC(=O)C=C[C@]4(C)[C@H]3[C@@H](O)C[C@@]21C`, the Potency result was “inactive”.

On to `COC(CC(C)CCCC(C)(C)O)OC` (configuration not stated), for which the Potency result was “inactive”.

Turning to `C=CCOCC(CC)(CO)COCC=C`, the Potency entry was “inactive”.

With `C=C(C)C(=O)OCCNC(C)(C)C`, the Potency result was “inactive”.

In the case of `C=C(C)C(=O)OCCC(F)(F)C(F)(F)C(F)(F)C(F)(F)C(F)(F)C(F)(F)F`, the Potency result was “inactive”.

Turning to `Nc1ccc([N+](=O)[O-])c(C(F)(F)F)c1`, the Potency entry was “inactive”.

As for `C1=CCC2CC=CC2C1` (configuration not stated), the Potency result is “inactive”.

For the molecule `O=S(=O)(O)C(F)(F)F`, the Potency result was “inactive”.

Take `CCCc1cc(C(N)=S)ccn1`: the Potency entry is “inactive”.

On to `C/C=C/C(=O)C1=C(C)C=CCC1(C)C`, for which the Potency result is “inactive”.

On to `C/C=C/c1ccc(OC)c(OC)c1`, for which the Potency result is “inactive”.

As for `O=C(O)c1ccc(O)cc1O`, the Potency entry was “inactive”.

On to `NS(=O)(=O)c1ccc(NC(=O)CCC(=O)O)cc1`, for which the Potency entry is “inactive”.

Consider `O=C(c1ccccc1O)c1ccccc1O`, for which the Potency entry is “inactive”.

Turning to `C=C1[C@H]2CC[C@@H]3[C@H]2C(C)(C)CCC[C@]13C`, the Potency result is “inactive”.

As to `CCC(CO)(CO)CO`, the Potency entry was “inactive”.

On to `CC(=O)c1ccc2ccccc2c1`, for which the Potency result is “inactive”.

Take `O=C1Cc2cc(Cl)ccc2N1`: the Potency result is “inactive”.

Regarding `O=C(O)c1cc2ccccc2nc1C(=O)O`, the Potency result was “inactive”.

As for `CCc1occc(=O)c1O`, the Potency entry was “inactive”.

As for `CC(=O)N(O)CCCCCNC(=O)CCC(=O)N(O)CCCCCNC(=O)CCC(=O)N(O)CCCCCN`, the Potency result is “inactive”.

With `O=S(=O)(O)c1cc(O)c(O)c(S(=O)(=O)O)c1`, the Potency entry was “inactive”.

As for `CCN(CC#N)c1cccc(C)c1`, the Potency result was “inactive”.

For the molecule `CCC1CCCCC1`, the Potency entry was “inactive”.

For `CC(C)CCCO`, the Potency result is “inactive”.

As to `CC1(C)[C@H]2CC[C@](C)(C2)[C@H]1O`, the Potency result was “inactive”.

As to `CC(C)CC(O)CC(C)C`, the Potency result is “inactive”.

Consider `O=c1[nH]cnc2c1ncn2[C@@H]1O[C@H](CO)[C@@H](O)[C@H]1O`, for which the Potency entry was “inactive”.

Consider `NC/C=C/C(=O)O`, for which the Potency result is “inactive”.

Take `ON(Cc1ccccc1)Cc1ccccc1`: the Potency entry is “inactive”.

For `NC(=O)c1ccc([N+](=O)[O-])cc1Cl`, the Potency entry is “inactive”.

For `NCCC(O)(P(=O)(O)O)P(=O)(O)O`, the Potency entry was “inactive”.

Regarding `CCOC(=O)CN1CCCC1=O`, the Potency entry is “inactive”.

In the case of `O=C[C@H](O)[C@H](O)[C@H](O)CO`, the Potency result was “inactive”.

Consider `CCCCCCCCCCCCI`, for which the Potency result was “inactive”.

Regarding `CC(=O)N1CCN(c2ccc(O)cc2)CC1`, the Potency entry was “inactive”.

`CCOC(=O)[C@H](CCc1ccccc1)N[C@@H](C)C(=O)N1Cc2ccccc2C[C@H]1C(=O)O`: the Potency entry was “inactive”.

As for `CO[C@@]1(NC(=O)CSC[C@@H](N)C(=O)O)C(=O)N2C(C(=O)O)=C(CSc3nnnn3C)CS[C@@H]21`, the Potency entry is “inactive”.

Source of the values: PubChem BioAssay (Tox21).
